Sampled rows, rich in hits. Any-hit rate of the full collection: about 13%.
Pf growth 48h: P. falciparum growth inhibition at 48 hours (one generation); hit rate 5.9% among 310,000; Potency, µM (doses to about 28.7 µM), most hits filed as inhibitors; P. falciparum luciferase growth in erythrocytes, 48 h; AID 504832
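Cell-based growth assay: transgenic P. falciparum expressing firefly luciferase, cultured in red cells within RPMI 1640 containing 0.5% w/v Albumax, 24 mM bicarbonate and gentamycin. A drop in luciferase activity indicates inhibition.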
HCMV antiviral: inhibitors of human cytomegalovirus; HFF cells, HCMV-luciferase reporter, 72 h; stronger effect = lower value; activity change, negative = inhibition, % at 57.5 µM; AID 1259415; hit rate 4.5% among 410,000; in the data active = activity change below about -60%; inconclusive = no clear call, values can overlap the other calls; inactive = above about -39%
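Cell-based, HFFs, 1000 cells/well, 16 h 37C; cpds in DMSO + HCMV-luc, MOI 1 PFU/cell; 72 h 37C; OneGlo luminescence after 5 min RT; norm. to buffer vs Salinomycin 10uM.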
Pf growth 96h: inhibits malaria parasite growth, 96 h | P. falciparum luciferase reporter growth, 96 h | Potency, µM (titrated, usually from 28.7 µM), actives largely listed as inhibitors | hit rate 6.9% among 320,000 | AID 504834
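Two-generation exposure (96 h) targets delayed-death phenotype. Reporter parasites carrying integrated firefly luciferase, in red cells at 2% hematocrit and 0.05% parasitemia final, kept at 37 C, 5% CO2; luminescence loss indicates inhibition.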
HCV inhibitor: blocks hepatitis C virus; Potency, µM (top dose mostly 41.8 µM), most hits filed as inhibitors; Huh7.5.1 HCVcc-Cre infection, luciferase reporter, 44 h; hit rate 3.4% among 340,000
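Compounds are dispensed onto cells plated 4 h earlier at 1,000 per well, with HCVcc-Cre virus (about 0.5 moi) added next. Following 44 h of culture, luminescent signal is measured for 15 sec after 15 min with substrate at room temperature.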
Large screens that a line does not name were inactive; ! = a repeat was not active. Unless noted, calls follow the shape of the dose curve; as a rule, active = well fitted inhibition curve with a large enough effect; inconclusive = small, poorly fitted or top-dose-only effect, or another doubt; inactive = no such curve, though single readings can be large or run the other way.

CCOCCCNS(=O)(=O)c1ccc(NC(=O)N2c3ccccc3Sc3ccccc32)cc1	Pf growth 48h inconclusive, Pf growth 96h 12µM, HCV inhibitor inconclusive
O=C(CSc1ncnc2sc3c(c12)CCCC3)N1CCC(c2noc3ccc(F)cc23)CC1	HCV inhibitor 11.2µM! (no result: Pf growth 96h)
Cc1ccc(NC(=O)C2CC(=O)NC(Nc3cccc(C)c3)=N2)cc1 (stereo unspecified)	Pf growth 96h 2.08µM
Cc1ccccc1-n1c(SCC(=O)Nc2ccccc2)nc2nc3c(cc2c1=O)CCCC3	Pf growth 48h inconclusive, HCMV antiviral -80, HCV inhibitor inconclusive
CN1CCN(CCc2nc3cc(NC(=O)COc4ccc(Cl)cc4)ccc3n2C)CC1	Pf growth 48h inconclusive, HCMV antiviral inconclusive, Pf growth 96h 9.28µM, HCV inhibitor inconclusive
C=C(C)COc1cc2oc(=O)c(CC(=O)N3C[C@H]4C[C@@H](C3)c3cccc(=O)n3C4)c(C)c2cc1Cl	Pf growth 96h 10µM, HCV inhibitor inconclusive
O=C1C(Cl)=CC(=Nc2ccc(O)cc2)C=C1Cl	Pf growth 48h inconclusive, HCMV antiviral -79
CNC(=O)OC(C)CNS(=O)(=O)c1ccc(C)cc1 (stereo unspecified)	Pf growth 96h 12µM
Cc1c(OCC(=O)N2C[C@H]3C[C@@H](C2)c2cccc(=O)n2C3)ccc2c3c(c(=O)oc12)CCCC3	Pf growth 96h inconclusive
NCCn1cc(-c2cc(Cl)c(N)c(Cl)c2)ncc1=O	none (no result: Pf growth 48h, Pf growth 96h, HCV inhibitor)
CC(C)=CCOc1ccc2c(C)c(CC(=O)N3C[C@H]4C[C@@H](C3)c3cccc(=O)n3C4)c(=O)oc2c1C	Pf growth 48h inconclusive, Pf growth 96h 9.3µM
Cc1ccccc1OCC(O)Cn1c(=N)n(CCN2CCCCC2)c2ccccc21 (stereo unspecified)	HCMV antiviral -92 (no result: Pf growth 48h, Pf growth 96h, HCV inhibitor)
O=C(NCCN1C(=O)S/C(=C\c2ccc(F)cc2)C1=O)c1cccc(S(=O)(=O)N2CCOCC2)c1	Pf growth 96h inconclusive, HCV inhibitor 10µM
O=S1(=O)OC(c2ccc(O)cc2)(c2ccc(O)cc2)c2ccccc21	none (no result: HCMV antiviral, HCV inhibitor)
COc1ccc2oc(-c3ccc(C)c(NC(=O)c4ccc5c(c4)OCCO5)c3)nc2c1	none (no result: Pf growth 48h, Pf growth 96h, HCV inhibitor)
COc1ccc(C(=O)NCc2nnc(SCC(=O)Nc3cc(C)cc(C)c3)o2)cc1OC	none
Cn1c(=O)c(=O)n(C)c2cc(S(=O)(=O)N3CCCC3C(=O)Nc3cccc(F)c3)ccc21 (stereo unspecified)	none (no result: Pf growth 48h, Pf growth 96h, HCV inhibitor)
CCN(CC)CCCNC(=O)c1sc2ncn(CC(=O)Nc3ccc(C)c(Cl)c3)c(=O)c2c1C	Pf growth 48h 13µM, HCMV antiviral -63, HCV inhibitor 14µM
CC(C)(C)CN1CCN(Cc2cc3ccccc3[nH]2)CC1CCO (stereo unspecified)	Pf growth 96h 5.2µM
CC1=C(C(=O)Nc2ccccc2C)C(c2ccccn2)n2nc(SCc3ccccc3F)nc2N1 (stereo unspecified)	none (no result: Pf growth 48h, Pf growth 96h, HCV inhibitor)
CCOCCCNC(=O)c1ccc2c(=O)n(CCc3ccc(OC)c(OC)c3)c(=O)[nH]c2c1	none (no result: Pf growth 48h, Pf growth 96h, HCV inhibitor)
O=C(CCC1N=C2c3ccccc3N=C(SCc3ccccc3Cl)N2C1=O)N1CCN(c2ccccc2)CC1 (stereo unspecified)	none (no result: Pf growth 48h, Pf growth 96h, HCV inhibitor)
COc1cc(C2C(=O)N(C3CCCCC3)CC(=O)N2Cc2ccc(C)cc2)ccc1OC(C)C (stereo unspecified)	none (no result: Pf growth 48h, Pf growth 96h, HCV inhibitor)
COC(=O)C1=C(c2ccccc2OCc2ccccc2)C[C@@H]2CC[C@H]1N2C(=O)NCCOc1ccccc1	Pf growth 48h 12µM, Pf growth 96h inconclusive, HCV inhibitor inconclusive
CCCNC(=O)C1CCC(Cn2c(=O)c3sccc3n(Cc3cccc(OC)c3)c2=O)CC1 (stereo unspecified)	none (no result: Pf growth 48h, Pf growth 96h, HCV inhibitor)
CCOC(=O)c1ccc(NC(=O)c2cccc(S(=O)(=O)N3CCN(C(C)=O)CC3)c2)cc1	Pf growth 48h inconclusive, Pf growth 96h 9.3µM, HCV inhibitor 10µM
CCN(c1ccccc1)S(=O)(=O)c1cc(C(=O)NCC(c2ccc(OC)cc2)N(C)C)ccc1C (stereo unspecified)	HCV inhibitor 10µM (no result: Pf growth 48h, Pf growth 96h)
CC(=O)c1cccc(OCc2cc(C(=O)N(C)Cc3nccs3)no2)c1	none (no result: Pf growth 48h, Pf growth 96h, HCV inhibitor)
N=c1n(CCN2CCCCC2)c2ccccc2n1CC(O)COc1ccccc1 (stereo unspecified)	Pf growth 48h inconclusive, HCV inhibitor 11µM
COc1ccc(-c2oc(=O)c3cc(OC)c(OC)cc3c2/C=C/c2ccc(OC(C)=O)cc2)cc1	HCV inhibitor inconclusive (no result: Pf growth 48h, Pf growth 96h)
COc1ccc(-c2nc(CN3CCN(Cc4cccc(F)c4)CC3)c(C)o2)cc1	Pf growth 48h inconclusive, Pf growth 96h inconclusive
COC(=O)C1=C(c2ccc(OCc3ccccc3)cc2)C[C@@H]2CC[C@H]1N2C(=O)NCCCCc1ccccc1	none (no result: Pf growth 48h, Pf growth 96h, HCV inhibitor)
CCCc1cc(C(N)=O)c(NC(=O)c2ccoc2C)s1	HCV inhibitor 7.1µM (no result: Pf growth 96h)
O=C(Nc1nnc(-c2ccc(F)cc2)s1)Nc1ccccc1F	none
CCCNC(=O)c1ccc(CN2CCc3ccccc3C2)cc1	Pf growth 48h 10µM
